In PubChem BioAssay (NCI):
This is part of a sample that, as a whole, favours compounds with a hit. Of some 83,000 tested, about 20% had one in any assay.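 Step 1: grow cells in 96-well plates. Step 2: add test compound at a single concentration. Step 3: incubate 48 h. Step 4: record percent growth.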 Activity calls are given as the source filed them. How the source made its calls: active means growth percent below 10; inactive means the rest.

Test system: MDA-MB-468 breast
Assay: NCI-60 one-dose screen, 48 h (100 = growth as untreated, 0 = no growth, -100 = all killed)
Settings: 10 µM unless noted

| Structure (SMILES) | growth |
| --- | --- |
| C#C[C@]1(O)CC[C@H]2[C@@H]3CC=C4c5nc(N)sc5CC[C@]4(C)[C@H]3CC[C@@]21C | 34% (inactive) |
| O=C(c1nc2ccccc2[nH]1)C1C(c2ccc(Br)cc2)C2CC3CCCC[C@H]3N2[C@@]12C(=O)Nc1cc(Cl)ccc12 (some centres undefined) | 12.5% (inactive) |
| Cc1ccc[n+](CCC(N)=O)c1 | 108% (inactive) |
| CCn1cc(C(=O)O)c(=O)c2cc(F)c(N3CCN(S(=O)(=O)c4ccc(Cl)cc4Cl)CC3)cc21 | -1.55% (active) |
